Assay results: PubChem BioAssay AID1117361 (Southern Research Institute, 2015)
The whole screen tested about 3,600 compounds, of which about 900 (25%) were called active. No rule for the calls is given here. Not all results are given here. Entries with a potency or affinity are not part of this list.

Molecular target: Protein Tat (Human immunodeficiency virus type 1 group M subtype B (isolate HXB2)) (UniProt P04608)
Assay: HIV-1 Tat–TAR interaction blockers – biochemical, fluorescence polarization, FAM-labeled TAR RNA, counter-screen for Vif-APOBEC3G degradation inhibitor project, dose response (AID 1117361)
Details: Tat-TAR RNA binding; series mostly up to 100 µM

Structure (SMILES) | outcome
CCCCN(C)C(=O)c1cn(CC)c2ccc(S(=O)(=O)N(C)C)cc2c1=O | inactive
O=C(CCCc1c[nH]c2ccccc12)N1CCOCC1 | inactive
COc1ccccc1C(=O)Nc1ccc(S(=O)(=O)Nc2cc(C)nc(C)n2)cc1 | inactive
O=C(O)c1ccc(NS(=O)(=O)c2cccc(C(=O)Nc3ccc([N+](=O)[O-])cc3)c2)cc1 | inactive
CCn1c(C(=O)N2CCCC(C(=O)NCCc3ccc(C)cc3)C2)cc2sccc21 (stereo not given) | inactive
CCCCOCCCNC(=O)c1ccc(OCC)cc1 | inactive
CC1(C)Oc2ccc(C(=O)NC3CCCC3)cc2N(CC(=O)NC2CCCC2)C1=O | inactive
CCCNC(=O)c1cccc(Cn2nc(C)c(Br)c2C)c1 | inactive
O=C(NC1CCCC1)c1ccc(CNc2c(N3CCOCC3)c(=O)c2=O)cc1 | inactive
CCC(Nc1nc(-c2ccccc2)nc2ccccc12)C(=O)O (stereo not given) | inactive
Clc1ccc(Sc2oc(/C=N/n3cnnc3)cc2Br)cc1 | inactive
O=C1C(Cl)=C(Nc2ccc3cn[nH]c3c2)C(=O)c2ccccc21 | inactive
C/C(=N\NC(=O)C(C)Oc1ccc([N+](=O)[O-])cc1)c1ccccn1 (stereo not given) | inactive
COC(=O)C1=C(C)N(C)C(C)=C(C(=O)OC)C1c1ccc(F)c(Br)c1 | inactive
COc1cc(OC)cc(C(=O)NC2CCN(C(=O)N3c4ccccc4Sc4ccccc43)CC2)c1 | inactive
Nc1c(-c2ccccc2Cl)cnn1-c1cccc([N+](=O)[O-])c1 | inactive
COC(=O)Nc1sc2c(c1C(=O)NCc1ccco1)CCCC2 | inactive
COc1ccc(-c2[nH]c(-c3ccc(C)cc3)nc2SCC(=O)NCc2ccco2)cc1OC | inactive
O=C1CC(SC(=Nc2ccccc2)Nc2ccccc2)C(=O)N1c1ccc(Cl)cc1 (stereo not given) | inactive
O=C(NCc1ccc(F)cc1)C1CCCN(C(=O)Nc2ccccc2)C1 (stereo not given) | inactive
CCOC(=O)CC1COc2ccccc2N1C(=O)c1ccc(C)cc1 (stereo not given) | inactive
CS(=O)(=O)NCc1nnc(SCc2ccccc2C(F)(F)F)o1 | inactive

Structure (SMILES) | outcome
CSc1oc(-c2ccccc2)nc1S(=O)(=O)c1ccc(C)cc1 | inactive
COc1ccc2c(c1)c1ccc3c(c1n2C)C(=O)C=CC3=O | inactive
Cc1ccc2c(c1)c1ccc3c(c1n2C)C(=O)C=CC3=O | inactive
COc1cc2c(cc1NC(=O)COC(=O)Cn1cnc3ccccc31)oc1ccccc12 | inactive
CCOC(=O)CSc1nnc(-c2cccnc2)n1Cc1ccccc1 | inactive
CCOC(=O)C(CC(=O)O)=C(c1ccccc1)c1ccccc1 | inactive
CCc1cccc(NC(=O)CN(C)S(=O)(=O)c2cccc3nsnc23)c1 | inactive
O=C(OCc1c(Cl)cccc1Cl)c1cccnc1Cl | inactive
Cc1ccc(-c2csc(NC(=O)C3CC=CCC3C(=O)O)c2C(=O)OC(C)C)cc1 (stereo not given) | inactive
O=C(C1CCCO1)N1CCC(c2nc3ccccc3[nH]2)CC1 (stereo not given) | inactive
O=C(C1CCN(S(=O)(=O)N2CCC3(CC2)OCCO3)CC1)N1CCOCC1 | inactive
O=C(NCC1CC1)c1ccc2c3n(nc2c1)-c1ccccc1CO3 | inactive
O=C(NNC(=O)c1ccccc1O)c1cc2ccccc2o1 | inactive
COc1ccc(C(=O)NCc2cn3cccc(C)c3n2)cc1OC | inactive
COc1ccc(Cl)c(NCCC(=O)O)c1 | inactive
O=C(NCc1cccnc1)c1cc(S(=O)(=O)N2CCCCC2)ccc1Cl | inactive
CC(=O)Nc1ccc(/C=N/Nc2ccc(C(=O)c3c(C)cc4ccccn34)cc2[N+](=O)[O-])cc1 | inactive
NS(=O)(=O)c1ccc(NC(=O)COC(=O)c2cc(Cl)ccc2[N+](=O)[O-])cc1 | inactive
Clc1ccc(/C(Cc2nc3ccccc3[nH]2)=N\Nc2ccccc2)cc1 | inactive
Cc1c(Cl)cccc1NC(=O)CC(Cc1ccccc1)C(=O)O (stereo not given) | inactive
COC(=O)c1cc2c(ccn2-c2ccc(F)cc2)n1CC(C)C | inactive
CC1CCN(c2nc3ccc(C(=O)N4CCN(Cc5ccccc5)CC4)cc3s2)CC1 | inactive

Structure (SMILES) | outcome
CCOC(=O)CSc1nnc(CNC(=O)c2cccs2)n1-c1ccccc1 | inactive
O=C(COC(=O)c1ccc(O)cc1O)NNC(=O)c1cccs1 | inactive
COc1cccc(OC)c1OCCOCCn1cnc2ccccc2c1=O | inactive
COCC(=O)NCc1nc2ccccc2[nH]1 | inactive [at 50 µM]
Clc1ccc(CNc2ccc(CNc3ncn[nH]3)cc2)c(Cl)c1 | inactive
CCOC(=O)CSc1nnc(CNc2ccc(Cl)cc2)n1-c1ccccc1 | inactive
CCOc1cc(Cl)c(S(=O)(=O)NCc2ccccn2)cc1Cl | inactive
CCn1c(CNc2ccc(Cl)cc2)nnc1SCc1ccccc1 | inactive
COc1cccc(/C=N/NC(N)=S)c1OCc1ccccc1Cl | inactive
CCCNC(=O)COC(=O)c1ccccc1OCc1ccc(Cl)cc1 | inactive
CCc1ccc(N2C(=O)Cc3c2nc(N)c(C#N)c3N)cc1 | inactive
CCOC(=O)Cn1nc(-c2ccccc2)c2cnc3ccc(C)cc3c21 | inactive
O=C1CC(c2c(F)cccc2Cl)C2=C(COC2=O)N1 (stereo not given) | inactive
COc1cccc(CC(=O)N2CCCC(CO)(Cc3ccc(F)cc3F)C2)c1 (stereo not given) | inactive
Cc1ccc(C(=O)COC(=O)CNC(=O)C(c2ccccc2)c2ccccc2)cc1[N+](=O)[O-] | inactive
C=CCn1c(SCC(=O)c2c(N)n(C)c(=O)n(C)c2=O)nnc1-c1ccccc1F | inactive
O=c1c2c(-c3ccco3)csc2nc(SCc2cn3cccnc3n2)n1-c1ccccc1 | inactive
N#CCOC(=O)c1sccc1-n1cccc1 | inactive
O=C(CSc1nnc(-c2ccc(F)cc2)o1)Nc1ccc(S(=O)(=O)N2CCCC2)cc1 | inactive
Cc1ccc(C(=O)Nc2cccc(C(=O)O)c2)cc1S(=O)(=O)N1CCOCC1 | inactive
Cc1nnc(NC(=O)c2ccc(C)c(S(=O)(=O)N3CCOCC3)c2)s1 | inactive
N#CC(=C1SC=CS1)c1nc(-c2ccccc2)cs1 | inactive

Structure (SMILES) | outcome
CCOC(=O)C1CCN(c2ncnc3cc(OC)c(OC)cc23)CC1 | inactive
CCOC(=O)C1CCN(Cc2cnc(Oc3ccc(OC)cc3)s2)CC1 | inactive
CCOC(=O)CSc1nnc(-c2ccco2)n1C | inactive
CSc1ncccc1C(=O)OCC(=O)N1CCOCC1 | inactive
CCN(CC)c1ccc(N=Cc2ccc(N(CC)CC)cc2O)cc1 | inactive
CCOC(=O)C1C(=O)CC(C)(O)C(C(=O)OCC)C1c1cc(Br)ccc1OC (stereo not given) | inactive
COc1cccc(-c2nn3c(-c4ccccn4)nnc3s2)c1 | inactive
O=C(CSc1nnc(-c2cccnc2)n1Cc1ccco1)c1ccc(Br)cc1 | inactive
N#Cc1ccc(CSc2nnc(Cc3cccs3)n2Cc2ccco2)cc1 | inactive
O=C(CCCCn1c(=O)[nH]c2ccsc2c1=O)NCc1cccnc1 | inactive
COC(=O)c1cc(=O)nc2sc(-c3ccc(F)cc3)nn12 | inactive
COc1c(OC(C)=O)ccc(/C=C/c2ccc3ccccc3n2)c1[N+](=O)[O-] | inactive
COC1=C(OC)C(=O)C(Sc2ccc3ccccc3c2)=CC1=O | inactive
CCNC(=O)NC(=O)COC(=O)CNC(=O)COc1ccccc1 | inactive
CCOC(=O)CNc1nc(-c2ccncc2)nc2ccccc12 | inactive
Cc1ccc(NC(=O)C(=O)c2c(-c3ccccc3)cc3ccccn23)cc1S(=O)(=O)N1CCOCC1 | inactive
O=C(C1CC(c2ccccc2O)=NO1)N1CCCCC1 (stereo not given) | inactive
Oc1ccc(/C=N/N2CCCCC2)c(O)c1 | inactive
Cc1ccc(NC2=NCCCCC2)cc1C | inactive
Cc1ccc(C(C[N+](=O)[O-])Sc2ccc(N)cc2)cc1 (stereo not given) | inactive
CCCCc1ccc(NC(=O)CC(C)(C)C)cc1 | inactive
COC(=O)c1sccc1NC(=O)CC1C(=O)NCCN1C(=O)Nc1ccccc1 (stereo not given) | inactive

Structure (SMILES) | outcome
COc1ccc(C2SCC(C(=O)NCc3ccc(F)cc3)N2C(C)=O)cc1 (stereo not given) | inactive
O=C(Nc1ccc(F)c(Cl)c1)c1cccnc1 | inactive
Cc1ccc(S(=O)(=O)C2(C(=O)Nc3cccc(F)c3)CC2)cc1 | inactive
O=C(NNC(=O)c1cccnc1)Nc1ccc([N+](=O)[O-])cc1 | inactive
CC(C)Cc1cc(C(=O)Nc2cccc(O)c2)no1 | inactive
CN1CCN(C(CNC(=O)c2ccc(Br)o2)c2ccc(F)cc2)CC1 (stereo not given) | inactive
CCOc1ccc(C2c3c(oc4ccccc4c3=O)C(=O)N2CCCN2CCOCC2)cc1 (stereo not given) | inactive
COc1ccc(C(C(C(=O)c2cccs2)N2CCOCC2)N2CCOCC2)cc1OC (stereo not given) | inactive
CN(C(=O)c1ccc(OC2CCN(S(=O)(=O)N(C)C)CC2)cc1)C1CCCCC1 | inactive
CC(=O)c1cccc(NC(=O)NCCS(C)=O)c1 (stereo not given) | inactive
O=C(Nc1ccccc1)NC1CCN(CCCN2C(=O)c3ccccc3C2=O)CC1 | inactive
Cc1cc2nc(C)n(CCCNC(=O)Nc3ccc(F)cc3)c2cc1C | inactive
COc1ccc(NC(=O)Cc2ccc(Cl)cc2)cc1NC(=O)c1ccco1 | inactive
Cc1cccc2nc(C(=O)Nc3cccc(C(=O)NC4CC4)c3)cn12 | inactive
Cc1ccc(NC(=O)Nc2ccc3c(c2)nc(C)n3C)cc1 | inactive
COc1ccc(N2CCN(CCNC(=O)Nc3ccc(Cl)cc3)CC2)cc1 | inactive
Cc1ccc(NCc2nnc(SCC(=O)N(Cc3ccccc3)C(C)(C)C)o2)c(C)c1 | inactive
CNC(=O)C(=O)N/N=C/c1cccnc1 | inactive
O=C(CN(C(=O)c1cc2c(s1)CCC2)C1CCCC1)NCc1cccs1 | inactive
CCCc1nc2ccccc2c(=O)n1NC(=O)c1c(O)c2cccc3c2n(c1=O)CCC3 | inactive
COC(=O)Cc1cc(=O)[nH]c(/N=C(\N)Nc2ccc(C)cc2)n1 | inactive
O=C(N/N=C\c1ccc(Cl)cc1)C1=NOC2COC3(CCN(c4ccc([N+](=O)[O-])cc4)CC3)OCC12 (stereo not given) | inactive
